Targets with a hit are over-represented here; the source holds about 7,900 in all. About 0.6% of all pairs of compound and target were hits.

Sequence of UniProt Q8N3P4 (Q8N3P4 whole entry, looked up): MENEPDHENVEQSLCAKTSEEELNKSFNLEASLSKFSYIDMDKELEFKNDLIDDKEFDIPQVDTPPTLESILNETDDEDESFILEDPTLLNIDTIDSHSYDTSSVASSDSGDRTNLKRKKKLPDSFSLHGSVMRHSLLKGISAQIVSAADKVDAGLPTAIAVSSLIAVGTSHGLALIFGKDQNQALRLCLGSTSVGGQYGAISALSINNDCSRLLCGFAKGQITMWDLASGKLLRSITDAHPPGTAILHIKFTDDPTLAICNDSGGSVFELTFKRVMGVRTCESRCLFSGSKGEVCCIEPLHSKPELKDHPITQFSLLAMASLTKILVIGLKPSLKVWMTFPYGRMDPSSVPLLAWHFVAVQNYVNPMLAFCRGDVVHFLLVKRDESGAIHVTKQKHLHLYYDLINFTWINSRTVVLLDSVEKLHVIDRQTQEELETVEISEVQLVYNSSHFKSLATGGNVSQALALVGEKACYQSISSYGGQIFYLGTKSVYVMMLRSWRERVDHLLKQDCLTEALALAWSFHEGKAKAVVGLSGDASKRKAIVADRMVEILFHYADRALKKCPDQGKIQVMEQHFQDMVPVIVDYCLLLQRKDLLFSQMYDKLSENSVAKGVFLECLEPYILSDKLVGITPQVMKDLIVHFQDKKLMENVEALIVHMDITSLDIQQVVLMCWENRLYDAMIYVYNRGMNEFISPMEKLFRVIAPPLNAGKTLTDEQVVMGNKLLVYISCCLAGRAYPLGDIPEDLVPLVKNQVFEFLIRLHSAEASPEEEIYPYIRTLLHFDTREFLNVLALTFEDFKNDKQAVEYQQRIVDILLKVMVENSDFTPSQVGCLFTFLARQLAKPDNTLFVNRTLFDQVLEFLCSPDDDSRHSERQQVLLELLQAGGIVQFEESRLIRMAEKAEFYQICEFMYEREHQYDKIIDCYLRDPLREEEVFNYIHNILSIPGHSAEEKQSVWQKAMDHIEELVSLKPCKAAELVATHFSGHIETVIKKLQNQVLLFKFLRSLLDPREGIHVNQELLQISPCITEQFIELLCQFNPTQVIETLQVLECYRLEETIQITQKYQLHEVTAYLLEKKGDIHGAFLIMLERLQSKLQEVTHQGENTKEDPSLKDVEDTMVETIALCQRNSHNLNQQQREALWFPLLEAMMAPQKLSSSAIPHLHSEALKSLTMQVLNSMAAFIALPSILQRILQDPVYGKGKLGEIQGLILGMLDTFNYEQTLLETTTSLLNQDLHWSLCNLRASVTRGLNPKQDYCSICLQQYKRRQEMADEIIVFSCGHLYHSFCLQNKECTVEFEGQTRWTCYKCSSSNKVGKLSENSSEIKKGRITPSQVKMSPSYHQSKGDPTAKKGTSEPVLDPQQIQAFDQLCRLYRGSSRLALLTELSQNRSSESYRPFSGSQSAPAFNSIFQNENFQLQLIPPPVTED
Sequence of UniProt O75717 (O75717 whole entry, looked up): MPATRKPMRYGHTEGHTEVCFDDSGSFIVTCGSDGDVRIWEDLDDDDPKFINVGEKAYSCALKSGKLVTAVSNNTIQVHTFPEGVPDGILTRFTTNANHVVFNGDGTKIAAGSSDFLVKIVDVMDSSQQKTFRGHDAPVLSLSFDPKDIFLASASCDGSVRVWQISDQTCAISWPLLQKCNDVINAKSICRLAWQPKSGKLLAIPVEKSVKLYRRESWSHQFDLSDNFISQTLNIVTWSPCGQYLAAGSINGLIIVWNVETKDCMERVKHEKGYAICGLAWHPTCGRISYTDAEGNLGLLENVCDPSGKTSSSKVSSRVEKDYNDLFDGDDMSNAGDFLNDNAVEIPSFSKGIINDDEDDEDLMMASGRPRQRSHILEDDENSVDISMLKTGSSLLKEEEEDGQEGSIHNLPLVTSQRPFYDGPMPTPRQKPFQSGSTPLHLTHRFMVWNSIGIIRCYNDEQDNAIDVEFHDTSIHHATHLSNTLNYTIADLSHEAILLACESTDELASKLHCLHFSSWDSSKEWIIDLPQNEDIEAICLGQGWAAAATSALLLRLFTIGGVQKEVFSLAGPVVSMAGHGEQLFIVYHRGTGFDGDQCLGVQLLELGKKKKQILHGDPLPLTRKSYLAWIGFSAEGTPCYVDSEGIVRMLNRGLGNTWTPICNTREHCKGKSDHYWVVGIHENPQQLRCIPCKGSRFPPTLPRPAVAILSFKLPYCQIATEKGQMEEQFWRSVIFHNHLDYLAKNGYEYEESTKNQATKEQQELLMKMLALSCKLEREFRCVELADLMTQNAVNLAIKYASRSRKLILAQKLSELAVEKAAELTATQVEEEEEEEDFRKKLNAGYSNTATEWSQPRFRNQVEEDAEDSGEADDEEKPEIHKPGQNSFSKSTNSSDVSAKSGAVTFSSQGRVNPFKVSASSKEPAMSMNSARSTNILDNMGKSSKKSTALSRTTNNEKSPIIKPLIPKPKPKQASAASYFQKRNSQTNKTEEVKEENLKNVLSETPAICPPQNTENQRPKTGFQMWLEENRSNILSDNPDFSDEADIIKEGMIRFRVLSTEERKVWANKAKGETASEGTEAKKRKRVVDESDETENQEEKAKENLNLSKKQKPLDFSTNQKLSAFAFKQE
Sequence of UniProt O14773 (O14773 whole entry, looked up): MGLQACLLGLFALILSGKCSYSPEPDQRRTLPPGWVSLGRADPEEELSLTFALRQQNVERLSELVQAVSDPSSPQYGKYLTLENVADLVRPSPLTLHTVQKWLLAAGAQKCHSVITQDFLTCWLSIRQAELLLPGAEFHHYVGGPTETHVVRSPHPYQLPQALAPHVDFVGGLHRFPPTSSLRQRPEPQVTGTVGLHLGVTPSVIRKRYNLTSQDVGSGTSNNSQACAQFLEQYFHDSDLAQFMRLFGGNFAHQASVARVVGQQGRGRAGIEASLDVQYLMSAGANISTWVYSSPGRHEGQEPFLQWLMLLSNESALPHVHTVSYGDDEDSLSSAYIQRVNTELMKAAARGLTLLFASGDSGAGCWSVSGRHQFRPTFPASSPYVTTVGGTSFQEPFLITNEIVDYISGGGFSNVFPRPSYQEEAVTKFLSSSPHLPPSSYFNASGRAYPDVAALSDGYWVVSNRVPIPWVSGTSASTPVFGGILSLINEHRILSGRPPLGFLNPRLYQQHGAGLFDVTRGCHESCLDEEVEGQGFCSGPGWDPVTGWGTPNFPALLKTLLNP
Sequence of UniProt Q9H269 (Q9H269 whole entry, looked up): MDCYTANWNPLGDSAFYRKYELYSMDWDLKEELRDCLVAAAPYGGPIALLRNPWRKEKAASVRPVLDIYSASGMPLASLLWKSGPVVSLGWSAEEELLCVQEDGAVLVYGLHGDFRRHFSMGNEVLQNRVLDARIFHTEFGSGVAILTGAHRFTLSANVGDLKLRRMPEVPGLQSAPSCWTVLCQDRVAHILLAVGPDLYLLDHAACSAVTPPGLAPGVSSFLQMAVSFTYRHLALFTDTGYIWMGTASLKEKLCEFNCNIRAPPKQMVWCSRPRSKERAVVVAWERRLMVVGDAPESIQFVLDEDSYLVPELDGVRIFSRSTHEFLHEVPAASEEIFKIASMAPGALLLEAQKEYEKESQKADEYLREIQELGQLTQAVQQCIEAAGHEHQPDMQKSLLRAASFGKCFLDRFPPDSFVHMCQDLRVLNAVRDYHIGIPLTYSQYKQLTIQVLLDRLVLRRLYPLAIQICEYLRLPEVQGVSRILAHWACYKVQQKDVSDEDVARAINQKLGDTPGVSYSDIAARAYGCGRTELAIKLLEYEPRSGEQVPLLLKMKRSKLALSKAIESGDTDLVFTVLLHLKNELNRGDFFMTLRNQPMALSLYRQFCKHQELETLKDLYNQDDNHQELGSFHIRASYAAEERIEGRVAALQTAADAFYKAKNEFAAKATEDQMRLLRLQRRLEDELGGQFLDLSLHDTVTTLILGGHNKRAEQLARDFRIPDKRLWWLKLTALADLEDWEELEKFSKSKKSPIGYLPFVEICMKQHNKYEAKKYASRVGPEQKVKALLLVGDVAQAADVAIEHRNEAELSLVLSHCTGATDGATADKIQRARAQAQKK
Sequence of UniProt Q12768 (Q12768 whole entry, looked up): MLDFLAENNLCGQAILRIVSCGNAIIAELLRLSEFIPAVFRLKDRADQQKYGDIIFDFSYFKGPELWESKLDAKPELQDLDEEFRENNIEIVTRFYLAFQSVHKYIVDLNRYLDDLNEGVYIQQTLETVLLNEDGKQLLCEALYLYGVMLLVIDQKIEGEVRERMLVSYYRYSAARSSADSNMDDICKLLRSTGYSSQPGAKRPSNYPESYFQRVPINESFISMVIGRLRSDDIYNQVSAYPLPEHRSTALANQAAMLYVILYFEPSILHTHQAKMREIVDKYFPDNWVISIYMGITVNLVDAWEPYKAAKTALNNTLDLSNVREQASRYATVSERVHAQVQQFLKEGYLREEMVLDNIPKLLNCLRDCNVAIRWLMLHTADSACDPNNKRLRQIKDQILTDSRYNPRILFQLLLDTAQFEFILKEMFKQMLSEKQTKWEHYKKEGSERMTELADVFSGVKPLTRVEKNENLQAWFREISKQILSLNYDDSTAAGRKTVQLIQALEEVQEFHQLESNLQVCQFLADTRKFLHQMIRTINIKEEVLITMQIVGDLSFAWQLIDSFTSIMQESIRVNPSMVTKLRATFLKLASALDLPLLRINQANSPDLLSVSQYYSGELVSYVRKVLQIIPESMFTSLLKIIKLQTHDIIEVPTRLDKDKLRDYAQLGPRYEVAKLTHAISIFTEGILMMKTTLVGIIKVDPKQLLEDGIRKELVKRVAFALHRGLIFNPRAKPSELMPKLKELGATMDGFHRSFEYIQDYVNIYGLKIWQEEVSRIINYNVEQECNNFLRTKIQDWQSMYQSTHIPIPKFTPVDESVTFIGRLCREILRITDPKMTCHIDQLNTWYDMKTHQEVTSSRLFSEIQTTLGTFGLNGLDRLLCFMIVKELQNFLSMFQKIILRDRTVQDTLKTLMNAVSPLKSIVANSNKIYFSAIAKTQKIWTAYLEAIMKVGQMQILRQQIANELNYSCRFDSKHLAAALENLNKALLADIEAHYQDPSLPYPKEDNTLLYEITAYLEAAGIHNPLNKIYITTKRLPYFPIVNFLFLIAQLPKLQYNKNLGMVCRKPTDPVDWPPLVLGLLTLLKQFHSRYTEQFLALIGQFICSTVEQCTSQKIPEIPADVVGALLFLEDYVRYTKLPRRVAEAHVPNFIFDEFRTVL

Compound in this experiment: c1cn2cc(-c3ccc4cn[nH]c4c3)nc(Nc3ccc(N4CCOCC4)cc3)c2n1 [entospletinib]
Nature of the experiment: log2 fold change, soluble protein after heating vs DMSO (PISA); higher = thermal stabilisation; K562 cells, 10 uM, 30 min; active = over 0.2 and 3.5 SD of the protein, either way, in both replicates (recomputed). The procedure, abridged:
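K562 cells at 2×10^6 cells/mL were exposed to 10 μM compound for 30 min, then aliquots were heated for 3 min across 48°C-58°C, pooled, and extracted in PBS containing 0.5% NP-40 at 4°C. The supernatant after 21,000xg for 90 min was taken as soluble protein and measured by TMTpro 16plex LC-MS/MS with channel sums equalised. Thermal stability is reported relative to control samples, with values from duplicates. Fold changes are given on a log2 scale.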
As to WASHC5 (UniProt Q12768), the log2 fold change is -0.041 (inactive).

Turning to TMEM70 (UniProt Q9BUB7), the log2 fold change is -0.009 (inactive).

As for TPR (UniProt P12270), the log2 fold change was 0.067 (inactive).

As for TRMT10C (UniProt Q7L0Y3), the log2 fold change is -0.043 (inactive).

Take UTP3 (UniProt Q9NQZ2): the log2 fold change is -0.009 (inactive).

Consider TPP1 (UniProt O14773), for which the log2 fold change was -0.018 (inactive).

As for TUBA4A (UniProt P68366), the log2 fold change is -0.031 (inactive).

For the target USP24 (UniProt Q9UPU5), the log2 fold change is 0.016 (inactive).

For TMEM104 (UniProt Q8NE00), the log2 fold change was 0.001 (inactive).

Turning to UHRF1BP1L (UniProt A0JNW5), the log2 fold change was 0.012 (inactive).

As to U2AF1L5 (UniProt P0DN76), the log2 fold change was -0.497 (inactive).

Take TNPO2 (UniProt O14787): the log2 fold change is -0.063 (inactive).

VWA8 (UniProt A3KMH1): the log2 fold change was -0.03 (inactive).

On to TVP23C (UniProt Q96ET8), for which the log2 fold change is 0.419 (active).

As to TMEM8A (UniProt Q9HCN3), the log2 fold change was -0.002 (inactive).

On to TMEM268 isoform 3 (UniProt Q5VZI3), for which the log2 fold change was -0.054 (inactive).

In the case of VPS8 (UniProt Q8N3P4), the log2 fold change was 0.034 (inactive).

WDR7 (UniProt Q9Y4E6): the log2 fold change is 0.126 (inactive).

Regarding UBE2S (UniProt Q16763), the log2 fold change was -0.029 (inactive).

Regarding UCHL5 isoform 3 (UniProt Q9Y5K5), the log2 fold change is -0.025 (inactive).

Consider VPS16 (UniProt Q9H269), for which the log2 fold change is -0.06 (inactive).

For TXNIP (UniProt Q9H3M7), the log2 fold change was -0.146 (inactive).

Take WDHD1 (UniProt O75717): the log2 fold change was -0.019 (inactive).
